In PubChem BioAssay:
Records with an inconclusive call do not appear. Activity calls are given as the source filed them.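 The calls were made as follows, unless noted: active = inhibition above the screen-wide mean plus 3 SD, about 51%; inactive = the rest.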

Columns and labels:
[1] = rapamycin-like changes in RPL19A-GFP expression – cell-based, S. cerevisiae, multiplex flow cytometry, primary screen (AID 1862; in the data active = percent of DMSO control GFP below about 86%;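 also: lower values mimic rapamycin by blocking the RPL19A rise seen in DMSO cells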); conditions: S. cerevisiae RPL19A-GFP strain, flow cytometry fluorescence, 3 h; at 10 µM; stronger effect = lower value
[2] = TOR pathway GLN3 branch reporter MEP2-GFP changes – S. cerevisiae, multiplex flow cytometry, primary screen (AID 1867;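 active = GFP response, as percent of the DMSO control, above the screen-wide mean plus 3 SD, about 139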;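 also: median GFP channel fluorescence of barcode-gated MEP2-GFP cells measured by flow cytometry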); conditions: S. cerevisiae MEP2-GFP strain, 3 h, at 10 µM, stronger effect = higher value, 100% means same as DMSO wells
[3] = TOR pathway RTG branch CIT2 reporter changes – S. cerevisiae, GFP fusion, multiplex flow cytometry, primary screen (AID 1870;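 active = percent response above a set limit, the screen-wide mean plus 3 SD, cut at about 130% in these data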;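 also: barcoded CIT2-GFP strain pooled with four other GFP strains with rapamycin as positive control; median GFP fluorescence per well over plate mean of DMSO wells so 100% = DMSO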); conditions: S. cerevisiae CIT2-GFP expression, 3 h, at 10 µM, stronger effect = higher value
[4] = TOR pathway LAP4-GFP level changes – S. cerevisiae, multiplex flow cytometry, primary screen (AID 1873;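 active = GFP signal, as percent of the solvent control, above the screen mean plus 3 SD, about 149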); conditions: S. cerevisiae LAP4-GFP expression, 3 h, at 10 µM, stronger effect = higher value
[5] = yeast AGP1-GFP level changes, GLN3 branch – cell-based, multiplex flow cytometry, S. cerevisiae, primary screen (AID 1887;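 active = GFP signal above the screen-wide mean plus 3 SD, that is over about 124.5% of the solvent control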;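 also: AGP1-GFP fusion strain of S. cerevisiae within a five-strain barcoded multiplex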); conditions: 3 h, at 10 µM, stronger effect = higher value
[6] = reduced mouse 2C T cell binding to pMHC/ICAM-1 vesicles – MLPCN validation set, flow cytometry, LFA-1/ICAM-1 modulator project, pilot screen (AID 2523;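 active = response below a set limit, under 55% cells CD8-positive and vesicle-bound, and CD8 cells' 90th-percentile brightness under 279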;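 as to vesicle binding response: mean PE anti-B7-1 fluorescence of CD8+ cells relative to row control; 100% = QL9-loaded vesicles with DMSO vehicle in the same plate row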); conditions: 2C mouse CD8+ T cells, at 7 µM, stronger effect = lower value; double positive events: measured here: CD8+/vesicle+ event percentage
[7] = target: Integrin beta-1 (Homo sapiens) + Integrin alpha-4 (Homo sapiens) (UniProt P13612+P05556); assay: alpha4beta1 integrin LIBS antibody binding reduction – U937 cells, HUTS-21 mAb, flow cytometry, validation set, VLA-4 allosteric modulator project, pilot screen (AID 2674;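 active = inhibition above 50%, about 3 SD of the validation set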;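 also: antibody binding induced by the VLA-4 ligand LDV present at three times its Kd; 0% = LDV ligand with antibody and no compound and 100% = antibody without LDV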); conditions: HUTS-21 LIBS mAb binding, at 6.7 µM, stronger effect = higher value, binding induced by LDV ligand
[8] = calorie-restriction mimetic ROS inhibitors, yeast – validation compound set, pilot screen (AID 2706;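 active = superoxide response below 65% of plate, a cut near 3 SD across the whole screen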;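 also: yeast exposed to compound for one week at 30 degrees C before staining; 100% = mean of all compound wells on the same plate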); conditions: S. cerevisiae aging, superoxide DHE fluorescence; at 10 µM; stronger effect = lower value
[9] = target: Beta-adrenergic receptor kinase 1 (Homo sapiens) (UniProt P25098); assay: GRK2 binders displacing RNA aptamer, biochemical, validation, human GRK2, bead flow cytometry (AID 488806;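 active = aptamer binding inhibition above 30%, about 3 SD of noise from non-fluorescent compounds; inactive = inhibition at or below 30%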); conditions: bead-bound GRK2, FAM-aptamer displacement, at 10 µM, stronger effect = higher value
[10] = target: Beta-2 adrenergic receptor (Homo sapiens) (UniProt P07550); assay: agonist-induced loss of surface beta2AR – cell-based, FAP fluorogen, flow cytometry, validation set, pilot screen (AID 504459;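 active = percent response above 42, roughly 3 SD of non-fluorescent test compounds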;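 also: agonist-driven loss of surface beta2AR via internalization measured by FAP dye flow cytometry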); conditions: Am2.2-beta2AR cells, at 10 µM, stronger effect = higher value
[11] = target: AP-2 complex subunit beta (Homo sapiens) (UniProt P63010); assay: beta-arrestin/AP2 interaction blockers – biochemical, validation set, GST-AP2 beads, flow cytometry, pilot screen (AID 504541;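 active = inhibition above 54%, about 3 SD of non-fluorescent compounds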;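 also: AP2 carries R879A mutation and is captured from E. coli lysate; bead-bound FITC arrestin peptide fluorescence measuring arrestin peptide binding to AP2; 0% = DMSO wells and 100% = excess unlabeled arrestin peptide control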); conditions: FITC arrestin peptide, at 10 µM, stronger effect = higher value, AP2 beta2 appendage fragment, R879A mutant
[12] = cytosolic pH regulators acting via V-ATPase – S. cerevisiae, pHLuorin, HTS validation (AID 504600; in the data active = response above about 15%;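 also: plate controls were DMSO for no effect and reference compound for full effect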); conditions: V-ATPase proton transport, at 10 µM, stronger effect = higher value
[13] = tested on: anti-desmoglein-3 scFv antibody binding to human DSG3; assay: blockers of pathogenic pemphigus antibody–desmoglein-3 binding – biochemical, validation compound set, bead-based, flow cytometry, pilot screen (AID 588368;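 active = binding below the plate cutoff, the plate median minus 3 SD, with a reading above zero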;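 also: signal is the median channel fluorescence of bead-bound GFP antibody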); conditions: Protein G beads, DSG3-Fc, scFv-GFP binding, at 10 µM, stronger effect = lower value
[14] = Nile Red efflux blockade in pump-expressing yeast – validation compound set, multiplex, phenotypic, pilot screen (AID 588506;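 active = efflux inhibition above 0.42, the validation set average plus 4 SD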;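 also: Nile Red retained in cells so higher fluorescence means more efflux inhibition; 0 = negative control wells and 1 = enniatin B 25 µM full block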); conditions: S. cerevisiae pump-expressing triplex, Nile Red efflux flow cytometry; at 10 µM; stronger effect = higher value; the pumps come from Candida albicans
[15] = target: ATP-binding cassette sub-family B member 6 (Homo sapiens) (UniProt Q9NP58); assay: blockers of ABCB6-driven porphyrin uptake – K562-ABCB6 cells, flow cytometry, validation set, pilot screen (AID 588550); conditions: K562-ABCB6 porphyrin accumulation, 1 h, at 10 µM, stronger effect = higher value;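 also: 0% = DMSO wells and 100% = benzethonium chloride 70 µM positive control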
[16] = AML differentiation inducers, ER-HoxA9 marrow cells – cell-based, GFP/MAC1 double positive, flow cytometry, validation set, primary screen (AID 588685;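 active = differentiation response of at least 50%, scaled between solvent and reference control, from cells with both markers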;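 also: compound exposure lasts four days before antibody staining and flow analysis; 0% = DMSO wells and 100% = 5 µM fulvestrant positive control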); conditions: stronger effect = higher value, normalized: vehicle 0, fulvestrant 100

Beta-adrenergic receptor kinase 1 (Homo sapiens), sequence (P25098 whole entry, looked up): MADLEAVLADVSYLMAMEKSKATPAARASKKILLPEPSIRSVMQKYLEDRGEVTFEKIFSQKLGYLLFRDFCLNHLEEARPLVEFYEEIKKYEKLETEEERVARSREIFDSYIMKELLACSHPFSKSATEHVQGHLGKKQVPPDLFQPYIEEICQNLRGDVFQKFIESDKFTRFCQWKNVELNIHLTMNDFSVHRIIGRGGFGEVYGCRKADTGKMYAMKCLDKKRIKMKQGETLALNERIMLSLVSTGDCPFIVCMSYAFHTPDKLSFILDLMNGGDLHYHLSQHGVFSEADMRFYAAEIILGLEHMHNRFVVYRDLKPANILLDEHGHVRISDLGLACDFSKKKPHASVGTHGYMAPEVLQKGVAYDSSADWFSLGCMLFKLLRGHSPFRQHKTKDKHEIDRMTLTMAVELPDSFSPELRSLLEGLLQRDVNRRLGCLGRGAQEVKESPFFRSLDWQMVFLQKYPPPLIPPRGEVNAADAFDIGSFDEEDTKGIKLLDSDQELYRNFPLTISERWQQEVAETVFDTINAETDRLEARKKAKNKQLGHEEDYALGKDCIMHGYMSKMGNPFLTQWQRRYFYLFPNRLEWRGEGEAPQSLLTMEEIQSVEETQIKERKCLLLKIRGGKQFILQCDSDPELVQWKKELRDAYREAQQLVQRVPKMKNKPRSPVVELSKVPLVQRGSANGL
ATP-binding cassette sub-family B member 6 (Homo sapiens), sequence (Q9NP58 whole entry, looked up): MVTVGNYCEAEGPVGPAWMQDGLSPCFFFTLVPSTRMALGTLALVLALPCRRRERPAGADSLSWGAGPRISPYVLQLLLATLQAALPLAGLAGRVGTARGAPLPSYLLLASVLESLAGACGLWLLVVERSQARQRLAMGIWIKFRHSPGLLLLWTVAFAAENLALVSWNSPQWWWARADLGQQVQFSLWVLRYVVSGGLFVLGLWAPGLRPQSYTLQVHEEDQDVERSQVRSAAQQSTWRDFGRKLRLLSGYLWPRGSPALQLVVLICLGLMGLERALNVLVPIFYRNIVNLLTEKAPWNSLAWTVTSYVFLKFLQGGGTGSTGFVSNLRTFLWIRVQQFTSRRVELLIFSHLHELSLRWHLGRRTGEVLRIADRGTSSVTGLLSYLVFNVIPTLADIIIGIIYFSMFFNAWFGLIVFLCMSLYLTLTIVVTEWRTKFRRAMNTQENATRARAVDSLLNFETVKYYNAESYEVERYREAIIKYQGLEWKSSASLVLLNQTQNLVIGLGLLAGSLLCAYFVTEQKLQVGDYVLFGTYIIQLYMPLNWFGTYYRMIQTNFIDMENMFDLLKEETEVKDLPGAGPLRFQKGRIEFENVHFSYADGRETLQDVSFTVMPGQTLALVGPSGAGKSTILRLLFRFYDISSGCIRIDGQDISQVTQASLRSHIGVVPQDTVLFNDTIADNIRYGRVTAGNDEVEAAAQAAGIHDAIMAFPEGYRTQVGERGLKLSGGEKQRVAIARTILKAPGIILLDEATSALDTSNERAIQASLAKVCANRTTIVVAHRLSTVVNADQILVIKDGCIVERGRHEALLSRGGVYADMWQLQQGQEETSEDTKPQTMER
AP-2 complex subunit beta (Homo sapiens), sequence (P63010 whole entry, looked up, the tested form may be a part, one chain of several): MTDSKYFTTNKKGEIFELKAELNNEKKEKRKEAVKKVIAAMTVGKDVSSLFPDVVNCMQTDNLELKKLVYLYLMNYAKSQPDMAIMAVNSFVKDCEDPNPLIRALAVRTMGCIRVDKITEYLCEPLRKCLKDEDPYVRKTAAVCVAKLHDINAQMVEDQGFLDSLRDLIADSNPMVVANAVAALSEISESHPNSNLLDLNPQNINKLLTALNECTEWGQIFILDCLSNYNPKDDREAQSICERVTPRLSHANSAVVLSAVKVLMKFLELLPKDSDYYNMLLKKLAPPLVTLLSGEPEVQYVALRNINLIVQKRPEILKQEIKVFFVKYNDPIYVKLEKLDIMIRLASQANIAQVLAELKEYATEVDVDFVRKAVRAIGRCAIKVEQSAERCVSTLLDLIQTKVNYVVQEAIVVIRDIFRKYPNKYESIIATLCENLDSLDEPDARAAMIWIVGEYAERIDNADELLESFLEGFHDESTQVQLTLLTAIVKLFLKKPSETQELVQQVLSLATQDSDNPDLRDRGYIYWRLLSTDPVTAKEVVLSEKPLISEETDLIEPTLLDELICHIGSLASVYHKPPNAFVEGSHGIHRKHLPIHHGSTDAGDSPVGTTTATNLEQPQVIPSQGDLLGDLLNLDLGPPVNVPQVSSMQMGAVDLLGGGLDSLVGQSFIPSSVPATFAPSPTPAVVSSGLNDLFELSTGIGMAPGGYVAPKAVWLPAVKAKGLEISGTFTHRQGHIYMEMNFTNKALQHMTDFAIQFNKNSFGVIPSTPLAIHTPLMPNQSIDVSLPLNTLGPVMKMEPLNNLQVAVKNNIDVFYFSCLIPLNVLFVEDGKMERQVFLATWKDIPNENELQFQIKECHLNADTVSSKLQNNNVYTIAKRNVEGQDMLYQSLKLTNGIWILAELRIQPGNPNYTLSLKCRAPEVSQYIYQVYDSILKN
Beta-2 adrenergic receptor (Homo sapiens), sequence (P07550 whole entry, looked up): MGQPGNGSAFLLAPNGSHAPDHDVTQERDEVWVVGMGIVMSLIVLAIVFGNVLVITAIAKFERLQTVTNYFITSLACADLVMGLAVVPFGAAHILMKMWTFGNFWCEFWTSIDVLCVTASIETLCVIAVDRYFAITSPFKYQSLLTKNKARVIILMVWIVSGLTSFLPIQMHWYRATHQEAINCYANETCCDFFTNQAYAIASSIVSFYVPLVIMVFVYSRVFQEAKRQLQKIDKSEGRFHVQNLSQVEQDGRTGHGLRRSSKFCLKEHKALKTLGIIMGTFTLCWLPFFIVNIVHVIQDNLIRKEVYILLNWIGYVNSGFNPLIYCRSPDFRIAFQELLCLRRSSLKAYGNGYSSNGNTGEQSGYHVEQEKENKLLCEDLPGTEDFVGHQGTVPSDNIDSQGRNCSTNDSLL
Integrin beta-1 (Homo sapiens) + Integrin alpha-4 (Homo sapiens), sequence (P05556 whole entry, looked up): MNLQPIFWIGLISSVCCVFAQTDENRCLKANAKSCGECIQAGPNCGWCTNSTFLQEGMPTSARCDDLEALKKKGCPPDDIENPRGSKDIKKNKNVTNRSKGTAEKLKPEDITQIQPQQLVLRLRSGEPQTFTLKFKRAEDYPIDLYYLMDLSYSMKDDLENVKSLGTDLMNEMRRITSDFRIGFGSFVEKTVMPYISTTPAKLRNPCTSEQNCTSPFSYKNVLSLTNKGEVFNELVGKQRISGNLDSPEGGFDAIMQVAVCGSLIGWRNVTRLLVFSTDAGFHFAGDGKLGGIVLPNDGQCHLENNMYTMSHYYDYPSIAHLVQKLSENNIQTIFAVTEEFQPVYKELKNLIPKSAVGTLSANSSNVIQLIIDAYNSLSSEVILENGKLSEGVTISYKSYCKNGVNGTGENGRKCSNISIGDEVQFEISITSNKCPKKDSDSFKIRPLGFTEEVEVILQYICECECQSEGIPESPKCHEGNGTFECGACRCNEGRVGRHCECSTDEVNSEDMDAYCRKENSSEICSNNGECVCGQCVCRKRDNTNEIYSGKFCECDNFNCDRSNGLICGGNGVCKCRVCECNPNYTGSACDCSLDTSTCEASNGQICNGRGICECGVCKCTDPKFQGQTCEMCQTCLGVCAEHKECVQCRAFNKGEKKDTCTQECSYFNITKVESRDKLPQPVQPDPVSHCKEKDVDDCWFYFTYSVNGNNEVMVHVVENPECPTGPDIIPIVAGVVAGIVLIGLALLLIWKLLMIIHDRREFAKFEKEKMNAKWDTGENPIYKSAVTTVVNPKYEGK
Integrin beta-1 (Homo sapiens) + Integrin alpha-4 (Homo sapiens), sequence (P13612 whole entry, looked up): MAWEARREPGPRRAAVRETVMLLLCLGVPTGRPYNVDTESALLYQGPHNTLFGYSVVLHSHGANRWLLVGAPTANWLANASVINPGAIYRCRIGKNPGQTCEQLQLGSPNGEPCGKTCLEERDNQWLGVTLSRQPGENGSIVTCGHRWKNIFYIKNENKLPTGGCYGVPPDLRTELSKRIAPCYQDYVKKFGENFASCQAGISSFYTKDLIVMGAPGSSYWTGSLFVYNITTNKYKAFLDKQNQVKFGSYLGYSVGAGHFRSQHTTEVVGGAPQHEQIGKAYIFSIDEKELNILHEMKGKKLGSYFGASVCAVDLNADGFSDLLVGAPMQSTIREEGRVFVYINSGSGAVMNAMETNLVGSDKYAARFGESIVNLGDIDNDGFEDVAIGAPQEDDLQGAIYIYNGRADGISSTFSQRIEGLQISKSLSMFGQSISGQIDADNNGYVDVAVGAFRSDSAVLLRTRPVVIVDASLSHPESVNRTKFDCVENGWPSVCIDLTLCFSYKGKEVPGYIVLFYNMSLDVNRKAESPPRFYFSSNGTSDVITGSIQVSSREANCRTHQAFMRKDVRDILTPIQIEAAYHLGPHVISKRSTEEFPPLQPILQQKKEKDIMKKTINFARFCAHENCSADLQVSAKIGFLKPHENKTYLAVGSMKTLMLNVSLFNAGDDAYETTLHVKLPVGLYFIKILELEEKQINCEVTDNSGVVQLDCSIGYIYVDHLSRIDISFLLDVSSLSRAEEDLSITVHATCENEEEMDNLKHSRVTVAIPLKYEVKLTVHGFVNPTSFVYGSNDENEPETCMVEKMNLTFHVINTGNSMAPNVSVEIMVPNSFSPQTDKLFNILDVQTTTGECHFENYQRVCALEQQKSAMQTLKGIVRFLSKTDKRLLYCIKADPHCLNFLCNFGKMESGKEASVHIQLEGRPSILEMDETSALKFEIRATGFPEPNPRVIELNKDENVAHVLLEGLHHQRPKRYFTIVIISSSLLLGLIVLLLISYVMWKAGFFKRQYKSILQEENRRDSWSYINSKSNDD

For `CO[C@@]1(NC(=O)Cc2cccs2)C(=O)N2C(C(=O)O)=C(COC(N)=O)CS[C@@H]21`, the percent of DMSO control GFP [1] was 91.5% (inactive), the GFP response vs DMSO [2] was 130% (inactive) and the percent response of DMSO control [3] was 111% (inactive). The GFP response vs DMSO [4] was 83.6% (inactive), the GFP response, % of DMSO [5] was 119% (inactive) and the double positive events [6] was 64.1%. For the same compound, the vesicle binding response [6] was 191% (inactive), the inhibition [7] was -18.8% (inactive) and the superoxide response (% of plate) [8] was 112% (inactive). The aptamer binding inhibition [9] was 9% (inactive), the response [10] was -3.96% (inactive) and the inhibition [11] was 1.97% (inactive). For the same compound, the response [12] was -0.45% (inactive), the binding (% of control) [13] was 93.6% (inactive) and the efflux inhibition (fraction of control) [14] was 0.16 (inactive). For the same compound, the inhibition [15] was 14% (inactive) and the differentiation response [16] was -7.37% (inactive).
For `COc1ccc(C(=O)CCN2CCc3cc(OC)c(OC)cc3C2)cc1`, the percent of DMSO control GFP [1] was 104% (inactive), the GFP response vs DMSO [2] was 116% (inactive) and the percent response of DMSO control [3] was 107% (inactive). For the same compound, the GFP response vs DMSO [4] was 70.3% (inactive), the GFP response, % of DMSO [5] was 99.7% (inactive) and the double positive events [6] was 59%. For the same compound, the vesicle binding response [6] was 115% (inactive), the inhibition [7] was 1.12% (inactive) and the superoxide response (% of plate) [8] was 111% (inactive). For the same compound, the aptamer binding inhibition [9] was 2% (inactive), the response [10] was 2.49% (inactive) and the inhibition [11] was -1.91% (inactive). The response [12] was -2.28% (inactive), the binding (% of control) [13] was 96.7% (inactive) and the efflux inhibition (fraction of control) [14] was 0.42 (inactive). The inhibition [15] was 13% (inactive) and the differentiation response [16] was 4.97% (inactive).
For `Cc1ccc2c(c1)C1CN(C)CCC1N2S(=O)(=O)c1ccc(Oc2ccc([N+](=O)[O-])cc2)cc1` (stereo not drawn), the percent of DMSO control GFP [1] was 104% (inactive), the GFP response vs DMSO [2] was 103% (inactive) and the percent response of DMSO control [3] was 106% (inactive). The GFP response vs DMSO [4] was 91.5% (inactive), the GFP response, % of DMSO [5] was 97% (inactive) and the double positive events [6] was 56.7%. The vesicle binding response [6] was 153% (inactive), the inhibition [7] was 2.93% (inactive) and the superoxide response (% of plate) [8] was 97.8% (inactive). The aptamer binding inhibition [9] was -7% (inactive), the response [10] was 25.2% (inactive) and the inhibition [11] was -1.46% (inactive). The response [12] was 10.4% (inactive), the binding (% of control) [13] was 105% (inactive) and the efflux inhibition (fraction of control) [14] was 0.085 (inactive). For the same compound, the inhibition [15] was -4% (inactive) and the differentiation response [16] was -14.8% (inactive).
For `CC(=O)N(CCC(Cc1ccccc1)c1ccc2c(c1)OCO2)Cc1ccc(Cl)cc1` (stereo not drawn), the percent of DMSO control GFP [1] was 93.9% (inactive), the GFP response vs DMSO [2] was 113% (inactive) and the percent response of DMSO control [3] was 103% (inactive). The GFP response vs DMSO [4] was 79.2% (inactive), the GFP response, % of DMSO [5] was 92.2% (inactive) and the double positive events [6] was 59.9%. For the same compound, the vesicle binding response [6] was 165% (inactive), the inhibition [7] was -9.06% (inactive) and the superoxide response (% of plate) [8] was 102% (inactive). The aptamer binding inhibition [9] was -1% (inactive), the response [10] was -1.43% (inactive) and the inhibition [11] was -8.25% (inactive). For the same compound, the response [12] was -2% (inactive), the binding (% of control) [13] was 104% (inactive) and the efflux inhibition (fraction of control) [14] was 0.05 (inactive). The inhibition [15] was 6% (inactive) and the differentiation response [16] was -3.28% (inactive).
For `COc1ccc(/C=C2\CC/C(=C\c3ccc(OC)c(OC)c3)C2=O)cc1OC`, the percent of DMSO control GFP [1] was 99.8% (inactive), the GFP response vs DMSO [2] was 103% (inactive) and the percent response of DMSO control [3] was 97.1% (inactive). For the same compound, the GFP response vs DMSO [4] was 97.2% (inactive), the GFP response, % of DMSO [5] was 96.6% (inactive) and the double positive events [6] was 59.8%. The vesicle binding response [6] was 254% (inactive), the inhibition [7] was -18.9% (inactive) and the superoxide response (% of plate) [8] was 99% (inactive). The aptamer binding inhibition [9] was 3% (inactive), the response [10] was 17.4% (inactive) and the inhibition [11] was 0.71% (inactive). For the same compound, the response [12] was -0.5% (inactive), the binding (% of control) [13] was 98.8% (inactive) and the efflux inhibition (fraction of control) [14] was 0.1 (inactive). The inhibition [15] was 2% (inactive) and the differentiation response [16] was -5.68% (inactive).
With `O=C1C(Cc2c[nH]c3ccccc23)NC(=S)N1Cc1ccccc1` (stereo not drawn) the percent of DMSO control GFP [1] was 108% (inactive), the GFP response vs DMSO [2] was 102% (inactive) and the percent response of DMSO control [3] was 104% (inactive). The GFP response vs DMSO [4] was 91.5% (inactive), the GFP response, % of DMSO [5] was 95.5% (inactive) and the double positive events [6] was 67.5%. For the same compound, the vesicle binding response [6] was 132% (inactive), the inhibition [7] was 8.29% (inactive) and the superoxide response (% of plate) [8] was 104% (inactive). The aptamer binding inhibition [9] was 1% (inactive), the response [10] was 3.86% (inactive) and the inhibition [11] was 2.2% (inactive). For the same compound, the response [12] was -1.19% (inactive), the binding (% of control) [13] was 94.9% (inactive) and the efflux inhibition (fraction of control) [14] was 0 (inactive). The inhibition [15] was 8% (inactive) and the differentiation response [16] was 7.13% (inactive).
In the case of `c1coc(-c2nnc3n2C2(CCCC2)Cc2ccccc2-3)c1`, the percent of DMSO control GFP [1] is reported as 94.2% (inactive), the GFP response vs DMSO [2] is reported as 114% (inactive) and the percent response of DMSO control [3] is reported as 97.9% (inactive). For the same compound, the GFP response vs DMSO [4] was 82.5% (inactive), the GFP response, % of DMSO [5] was 91.5% (inactive) and the double positive events [6] was 73.1%. For the same compound, the vesicle binding response [6] was 279% (inactive), the inhibition [7] was 25.9% (inactive) and the superoxide response (% of plate) [8] was 91.6% (inactive). For the same compound, the aptamer binding inhibition [9] was 4% (inactive), the response [10] was -2% (inactive) and the inhibition [11] was -13.2% (inactive). The response [12] was 0.46% (inactive), the binding (% of control) [13] was 109% (inactive) and the efflux inhibition (fraction of control) [14] was -0.6 (inactive). The inhibition [15] was 14% (inactive) and the differentiation response [16] was 3.28% (inactive).
With `CCOC(=O)N1CCN(Cc2nc(Cc3cccc(F)c3)no2)CC1` the percent of DMSO control GFP [1] was 102% (inactive), the GFP response vs DMSO [2] was 105% (inactive) and the percent response of DMSO control [3] was 100% (inactive). For the same compound, the GFP response vs DMSO [4] was 99.9% (inactive), the GFP response, % of DMSO [5] was 101% (inactive) and the double positive events [6] was 64.5%. The vesicle binding response [6] was 171% (inactive), the inhibition [7] was -3.57% (inactive) and the superoxide response (% of plate) [8] was 103% (inactive). The aptamer binding inhibition [9] was 5% (inactive), the response [10] was 0.58% (inactive) and the inhibition [11] was -8.69% (inactive). The response [12] was 2.06% (inactive), the binding (% of control) [13] was 94.8% (inactive) and the efflux inhibition (fraction of control) [14] was 0.02 (inactive). For the same compound, the inhibition [15] was 13% (inactive) and the differentiation response [16] was 4.15% (inactive).
For `Cc1oncc1C(=O)Nc1ccc(C(F)(F)F)cc1`, the percent of DMSO control GFP [1] was 95.7% (inactive), the GFP response vs DMSO [2] was 98.6% (inactive) and the percent response of DMSO control [3] was 101% (inactive). The GFP response vs DMSO [4] was 124% (inactive), the GFP response, % of DMSO [5] was 105% (inactive) and the double positive events [6] was 57.4%. The vesicle binding response [6] was 171% (inactive), the inhibition [7] was 3.99% (inactive) and the superoxide response (% of plate) [8] was 101% (inactive). The aptamer binding inhibition [9] was 10% (inactive), the response [10] was -21.8% (inactive) and the inhibition [11] was -2.96% (inactive). For the same compound, the response [12] was 6.73% (inactive), the binding (% of control) [13] was 96% (inactive) and the efflux inhibition (fraction of control) [14] was -0.04 (inactive). For the same compound, the inhibition [15] was -7% (inactive) and the differentiation response [16] was -4.99% (inactive).
